LNCaP diff act – activators of LNCaP prostate cell differentiation, primary screen, flow cytometry side scatter | 24,000 compounds, 0.56% hits | side scatter shift, % at 10 µM | 4 d | AID 795, 2007;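 active = side scatter shift above 30%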;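 also: androgen-responsive LNCaP prostate cancer cells in charcoal-stripped serum medium; higher shift means more granular cells and more differentiation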
S aureus QS inh – S. aureus quorum sensing inhibitors, primary screen, RNAIII-GFP reporter, flow cytometry. inhibition, % at 2 µM. 24,000 compounds, 0.3% hits. S. aureus RN6390 RNAIII-GFP reporter, AIP-induced, flow cytometry 3 h;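 active = share of bacteria positive for the green fluorescent reporter and its mean brightness both inhibited by 50% or more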
Proteasome disasm – inhibitors of ATP-driven 26S proteasome dissociation, primary screen, biochemical, bead-based flow cytometry, GFP-tagged proteasome; inhibition of disassembly, % (no concentration beside the values); 24,000 compounds, 0.2% hits; anti-FLAG beads, GFP-proteasome disassembly; AID 751, 2007;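 active = inhibition of disassembly above about 33%, limit read from the data; inconclusive = likely self-fluorescent, control bead median signal at least 40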;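 also: higher percent means more bead fluorescence retained so stronger block of disassembly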
A number is an active result; - = inactive; ? = inconclusive; . = no result given. Compounds with a hit are over-represented: about 0.91% of the library has one in this group of screens.

SMILES	LNCaP diff act	S aureus QS inh	Proteasome disasm
COc1ccc(-c2cc(C(F)(F)F)nc(N3CCN(c4ccc(F)cc4)CC3)n2)cc1OC	-	-	-
O=C(O)c1ccc2c3c(ncnc13)-c1ccccc1C2=O	-	-	-
CCOC(=O)C1=C(C)N=c2s/c(=C\c3ccncc3)c(=O)n2C1c1ccc2c(c1)OCO2 (stereo not drawn)	35	-	-
O=C(c1nn2cccnc2c1Cl)N1CCN(c2ccccc2)CC1	-	-	-
CC(=O)Nc1cc(C(=O)O)ccc1S(=O)(=O)c1ccc(C)cc1	-	-	-
COC(=O)c1oc2ccc(Br)cc2c1NC(=O)CN1CCN(C)CC1	31	-	-
O=C(CCNS(=O)(=O)c1cccc2nonc12)NCc1cccs1	-	-	-
CC(=O)N1CCc2cc(C(=O)CN3CCCN(Cc4ccc(F)cc4)C3)ccc21	-	-	-
Cc1ccc(Cn2ccc(NC(=O)c3cc(-c4ccc5c(c4)OCO5)on3)n2)cc1	-	-	-
Fc1ccc(-c2nnc3ccc(N4CCc5ccccc5C4)nn23)cc1	-	69	-
Cc1ccc(Cn2ccc(NC(=O)c3cc(-c4ccc(Br)cc4)on3)n2)cc1	35	-	-
CCCCCOC(=O)C1=C(C)N(C)C(=O)NC1c1cc(Br)c(O)c(OC)c1 (stereo not drawn)	-	-	-
Cc1cccc(-c2nsc(SCC(=O)Nc3nccs3)n2)c1	34	-	-
COc1cccc(Nc2cc(C)nc3ccccc23)c1	-	-	-
Cc1cccc(C2N(c3ccc(F)cc3)C(=O)C3CCCN32)c1 (stereo not drawn)	-	-	61
CC(=O)Nc1cc(C(=O)N2CCOCC2)ccc1S(=O)(=O)c1ccc(C)cc1	37	-	-
Cc1nc2c(ccc3nc(NC(=O)c4ccc5c(c4)OCCO5)sc32)s1	-	57	-
CCOC(=O)c1c(COc2ccccc2)oc2ccc(O)cc12	.	-	.
COc1ccc2c(c1)C(C)=CC(C)(C)N2C(=O)CSc1nnc(-c2ccc(C)cc2)o1	-	-	-
CC(C)OP(=O)(c1ccc(N(C)C)cc1)C(O)c1ccccc1F (stereo not drawn)	-	-	-
Cc1ccc(CCNC(=O)C2CCC(=O)N2C2CCCC2)cc1 (stereo not drawn)	-	-	-
COc1ccccc1-n1c(CNC(=O)c2ccco2)nnc1SCC(=O)Nc1ccc(F)cc1	-	-	-
COc1ccc(Nc2nc(N3CCCC3)c3ccccc3n2)cc1	50	-	-
COc1ccc(-c2cc(-c3ccc(F)cc3)nc(N3CCN(C)CC3)n2)cc1	48	-	-
Cc1ccc(NC(=O)N2CCCN(Cc3ccc(F)cc3)C2)cc1C	39	-	-
SMILES	LNCaP diff act	S aureus QS inh	Proteasome disasm
Cc1cccc(-c2nsc(SCC(=O)N3CCCC3)n2)c1	-	-	-
O=C(NCC(c1cccnc1)N1CCN(c2ccc(F)cc2)CC1)c1ccc(F)cc1 (stereo not drawn)	-	-	-
CCc1oc2ccccc2c1C(=O)c1cc(Br)c(O)c(Br)c1	-	52	-
COc1ccc(N2CCN(c3nc4c(c(=O)[nH]c(=O)n4C)n3Cc3ccccc3Cl)CC2)cc1	-	-	-
CC1CN(C(=O)Nc2ccc3snnc3c2)c2ccccc21 (stereo not drawn)	-	-	-
O=C(NC1CCCc2ccccc21)C1CCN(C(=O)c2sccc2-n2cccc2)CC1 (stereo not drawn)	-	-	-
O=C1c2ccccc2-c2nc3ncnn3c(-c3ccccc3)c21	40	-	-
Cc1ccccc1CS(=O)(=O)CCC(=O)NCc1ccccn1	-	-	-
COc1ccc(C2C(C(C)=O)=C(C)N=c3s/c(=C\c4ccc5c(c4)OCO5)c(=O)n32)c(OC)c1 (stereo not drawn)	-	-	-
Cc1ccc(C2N(c3ccc(F)cc3)C(=O)C3CCCN32)cc1 (stereo not drawn)	-	-	-
CCc1ccc2[nH]c(=O)c(CN(CCCN3CCOCC3)C(=O)Nc3cccc(Cl)c3)cc2c1	.	60	.
O=C1c2ccccc2C(O)(Cc2ccccc2)N1c1ccc2c(c1)OCO2 (stereo not drawn)	-	-	-
CC(C)CCOP(=O)(c1ccc(N(C)C)cc1)C(O)c1ccccc1F (stereo not drawn)	-	82	-
COc1ccc(C(=O)N[C@H]2COC(C)(C)O[C@H]2c2ccccc2)cc1	-	-	-
CCOC(=O)c1[nH]c2ccc(Br)cc2c1NC(=O)CCN1CCC(C(=O)OCC)CC1	-	-	-
O=C(Nc1ccccc1C(F)(F)F)N1CCN(c2ccc3nnc(-c4ccc(F)cc4)n3n2)CC1	-	-	-
Cc1ccc(C)c2[nH]c(=O)c(CN(CCN3CCCC3)C(=O)Nc3cccc(Cl)c3)cc12	73	84	?
Cc1nc2ccc3nc(NC(=O)c4ccc5c(c4)OCCO5)sc3c2s1	-	-	-
